Screening results from PubChem.
GLP-1R inv ag – qHTS of GLP-1 Receptor Inverse Agonists (Inhibition Mode); Glucagon-like peptide 1 receptor (Homo sapiens), P43220; HEK293 GLP-1R CRE-luciferase, luminescence, 24 h; GLP-1R form is constitutively active; Potency, µM (doses to about 38.3 µM), most hits filed as inhibitors; hit rate 1.6% among 410,000; AID 624417, 2012; further: nearly all actives have a fitted effect of over 55% in size
Target sequence (P43220 whole entry, looked up): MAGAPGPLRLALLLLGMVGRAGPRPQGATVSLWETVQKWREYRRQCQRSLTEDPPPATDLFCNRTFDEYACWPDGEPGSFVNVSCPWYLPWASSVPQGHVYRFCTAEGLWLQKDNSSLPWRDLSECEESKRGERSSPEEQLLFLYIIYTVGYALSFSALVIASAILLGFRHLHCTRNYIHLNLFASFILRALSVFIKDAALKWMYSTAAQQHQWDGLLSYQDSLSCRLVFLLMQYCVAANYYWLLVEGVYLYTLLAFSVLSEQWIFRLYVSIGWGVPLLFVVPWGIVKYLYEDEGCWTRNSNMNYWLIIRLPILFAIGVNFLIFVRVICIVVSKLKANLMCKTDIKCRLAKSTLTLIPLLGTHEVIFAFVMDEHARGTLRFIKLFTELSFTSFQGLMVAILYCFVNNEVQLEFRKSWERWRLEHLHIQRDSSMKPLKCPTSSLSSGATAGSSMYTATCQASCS
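qHTS in 1536-well format: reporter HEK293 cells expressing constitutive GLP-1R activity in DMEM + 10% Nu serum, 24 hr with compounds at 37 deg C, luminescence read after 12 min with detection reagent.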
DRD3 agonist – qHTS of D3 Dopamine Receptor Agonist: qHTS; D(3) dopamine receptor (Homo sapiens), P35462; D3R DiscoveRx beta-arrestin cells, luminescence, 90 min; hit rate 0.58% among 410,000; AID 652048, 2013; max activation, %; in the data active means max activation above about 30%
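Agonist mode: compounds and dopamine controls were applied to plated cells for 90 min at 37 degrees C after an overnight attachment at 1500 cells/well. Luminescent read-out followed 30 - 60 minutes at room temperature with DiscoveRx detection reagent.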
GLP1R ag – qHTS of GLP-1 Receptor Agonists; Glucagon-like peptide 1 receptor (Homo sapiens), P43220; HEK293 GLP-1R CRE-luciferase, luminescence, 4-6 h; cells express a hypersensitive GLP-1R form; Potency, µM (series often up to 45.6 µM), most hits filed as activators; hit rate 0.007% among 380,000; AID 624172, 2012
D3 antag – qHTS of D3 Dopamine Receptor Antagonist: qHTS. D(3) dopamine receptor (Homo sapiens), P35462. D3R cells, DiscoveRx beta-arrestin luminescence, antagonist mode; stronger effect = lower value. max response, negative = inhibition, %. hit rate 2.5% among 360,000. AID 652054, 2013; in the data active means max response below about -50%; inconclusive means no clear call, values can overlap the other calls
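Cells plated overnight at 1500 cells/well, then exposed to library compounds with dopamine controls for 90 minutes at 37 degrees C. DiscoveRx reagent added for 30–60 minutes at room temperature; luminescence read, quantitative HTS format.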
Numbers stand for hits; n = inactive; u = inconclusive; x = no result given; ! = not active in a repeat. Only some compounds are listed: those with a hit (about 4.3% of all), similar ones and a draw of the others. Unless noted, the call rests on the fitted dose curve; in most records, active means well fitted curve in the direction sought with a large enough effect; inconclusive means small, poorly fitted or top-dose-only effect, or another doubt; inactive means no such curve, though single readings can be large; an effect the other way counts as inactive or inconclusive.

SMILES	GLP-1R inv ag	DRD3 agonist	GLP1R ag	D3 antag
CCC[C@@H](CN1CCC[C@H]1CN1C(N)=NC[C@H]1CC(C)C)N1C[C@@H](Cc2ccccc2)N(CCCC2CCCC2)C1=N	n	n	n	n
Cc1cccc(N(C)S(=O)(=O)c2ccc(-c3cc(C)no3)s2)c1	1µM	n	n	n
CCCSc1ncc(Cl)c(C(=O)Nc2ccc(S(=O)(=O)N(C)c3ccccc3)cc2)n1	u	n	x	x
COc1cc(CN2CCc3c([nH]c4ccccc34)C2)cc(OC)c1	u	n	n	-67.9
CC(C)CCC1(CCNC(C)c2cccs2)CCOC(C)(C)C1 (configuration not stated)	7.08µM	n	n	n
C/C(=N\NS(=O)(=O)c1ccc(Cl)c([N+](=O)[O-])c1)c1ccc(C)o1	n	n	n	-70
O=C(CCN1CCc2ccccc2C1)Nc1ccc2c(c1)OCO2	n	n	n	-67
Cc1ccc(O)c(Nc2nc3ccccc3c3nncn23)c1	n	n	x	x
COc1cccc(NC(=O)CNC(=O)Cn2c(C)cc3ccccc3c2=O)c1	n	n	n	x
CCN1CCN(Cc2c(C)[nH]c3ccc(OC)cc3c2=O)CC1	n	n	n	-53
COCCCNCCCCOc1ccc(Br)cc1Cl	u	n	n	n
CCC1=NN(C(=O)C(=O)NCCc2ccccc2)C(O)(C(F)(F)F)C1 (configuration not stated)	n	n	n	-64.6
CN(C(=S)Oc1ccc(C(=O)Nc2ccccc2)cc1)c1ccccc1	8.9µM	n	n	n
COc1nnc(-c2ccc(N3CCCCC3)c(NC(=O)c3ccccc3Cl)c2)c2ccccc12	3.5µM	n	x	x
Cn1c(-c2ccccc2)cnc1N	n	n	n	-117
CCOC(=O)c1cc(-c2ccccc2)sc1NC(=O)C(C)N1C(=O)NC(C)(c2ccc(Cl)cc2)C1=O (configuration not stated)	5.6µM	n	n	n
CCOc1ccccc1CNCCNCC(C)O (configuration not stated)	n	n	n	n
CCOC(=O)C1=C[C@@H](C(C)C)N(S(=O)(=O)c2ccc(C)cc2)[C@H]1c1ccccc1F	u	n	n	n
CSc1cccc(NC(=S)N(CCC(C)C)C2CCN(C(C)C)CC2)c1	8.9µM	n	n	-85
O=C1c2ccccc2C(=O)N1CC1CO1 (configuration not stated)	n	63	n	n
O=C(N/N=C/c1cc([N+](=O)[O-])ccc1O)C(O)(c1ccccc1)c1ccccc1	u	n	n	-55.5
COc1cc(C=C(C#N)c2ccc([N+](=O)[O-])cc2)ccc1O	n	n	n	-52
CCOC(=O)c1ccccc1NC(=O)N1CCCN(S(=O)(=O)c2ccc3c(ccn3CC)c2)CC1	u	n	n	x
CCN1CCN(C(=O)c2ccc(-c3nc4ccccc4s3)s2)CC1	u	n	n	n
Cc1ccc(Cl)cc1-n1ncc2c(NCCC3=CCCCC3)ncnc21	8.9µM	n	x	x
SMILES	GLP-1R inv ag	DRD3 agonist	GLP1R ag	D3 antag
CN(C(=O)NCc1noc2ccccc12)c1cccc(Cl)c1	n	n	x	x
O=C(COc1ccccc1)Nc1ccccc1C(=O)OCc1cc(=O)n2nc(C3CC3)sc2n1	n	n	x	x
Clc1cccc(CN2CCc3c([nH]c4ccccc34)C2)c1Cl	u	n	n	n
Cc1c(C(=O)N2CCCCC2)oc2ccc(S(=O)(=O)N3CC(C)CC(C)C3)cc12 (configuration not stated)	8.91µM	n	n	n
CCN(CC)CCC(=O)N1c2ccccc2Sc2ccc(C(F)(F)F)cc21	x	n	n	x
CC(=O)c1ccc2c(c1)N(C)c1ccccc1S2	n	n	n	n
COc1cc(CN2CCCC(C(=O)N3CCc4ccccc4C3)C2)cc(OC)c1OC (configuration not stated)	u	n	n	-70.5
COc1cccc(N2C(=O)C(CC(=O)Nc3ccc(F)cc3)N(CCC3=CCCCC3)C2=O)c1 (configuration not stated)	10µM	n	x	x
CC(C)Nc1nc(Cl)nc(N(C#N)CN2C(=O)c3ccccc3S2(=O)=O)n1	n	n	n	n
CC(C)(C)NC(=O)CSc1nc(Cc2ccccc2)nc2ccccc12	u	n	n	n
CCCOc1ccc(CNC(=O)c2ccc3c(c2)N(Cc2ccccc2)CCS3)cc1	u	n	x	x
O=C(OC1CCCCC1)c1ccc(NC(=O)C2CCCCC2)cc1	2.51µM	n	n	n
O=C(CSc1ccc(Cl)cc1)N1N=CCC1c1ccccc1 (configuration not stated)	u	n	n	n
COc1ccc(-c2ccc(NC(=O)c3ccco3)cc2)nn1	7.08µM	n	n	n
CCN1CCN(C(=O)c2ccc3c(c2)N(Cc2ccccc2F)C(=O)c2ccccc2S3=O)CC1 (configuration not stated)	n	n	n	x
CC1(CC(=O)N/N=C/c2ccc(OCc3ccc(Cl)cc3Cl)cc2)OCCCO1	8.9µM	n	n	n
c1ccc(C(c2ccccc2)c2noc(CN3CCN(CC4CC4)CC3)n2)cc1	u	n	n	-63
COc1cccc2c1cc1c(=O)n(CC(=O)N3CCN(c4ccc(F)cc4)CC3)nc(C)n12	n	n	x	x
CN(C)c1ccc(C2N3CC4(C)CN2CC(C)(C3)C4O)cc1 (configuration not stated)	n	n	n	n
CCOC(=O)C(=O)Nc1ccccc1C(=O)NC(C)C	n	37.6	n	n
COc1ccccc1N1CCN(C(=O)C2CCN(S(=O)(=O)c3cn(C)cn3)CC2)CC1	n	n	x	x
COc1ccc(NC(=O)c2nc(-c3ccc(C)cc3)n3c2CCCCC3)cc1	u	n	x	x
CN(CC1CCN(CCc2cccc(C(F)(F)F)c2)CC1)C(=O)c1ccccc1	u	n	n	u
CCOC(=O)Cn1c(=O)cc(C(F)(F)C(F)(F)F)c2c(C)nn(CC)c21	n	n	x	x
CN(C)CCN1C(=O)c2cccc3cc([N+](=O)[O-])cc(c23)C1=O	1.78µM	n	n	n
SMILES	GLP-1R inv ag	DRD3 agonist	GLP1R ag	D3 antag
CCOc1ccc(N2CC(C)Cn3c2nc2c3c(=O)n(CC(=O)O)c(=O)n2C)cc1 (configuration not stated)	n	n	n	x
Cc1ccc(C)c(S(=O)(=O)Nc2ccccc2C(=O)Nc2ccc(S(=O)(=O)Nc3ncccn3)cc2)c1	n	n	n	n
CN1CCCN(C2C3CC4CC(C3)CC2C4)CC1 (configuration not stated)	u	n	n	-92
Cc1ccc(C)c(OCCC(=O)NCCc2ccc(Cl)cc2)c1	10µM	n	n	n
CN(Cc1ccccc1)C(c1ccnc2ccccc12)c1nnnn1-c1ccc2c(c1)OCCO2 (configuration not stated)	u	50	n	n
Cc1ccc(S(=O)(=O)c2nc(-c3ccccc3Cl)oc2NCCCN2CCOCC2)cc1	u	n	n	-53.3
O=C(CN1CCOCC1)Nc1nc2ccc(F)cc2s1	n	n	n	n
